Measurements: ChEMBL document CHEMBL3988442, “University of Dundee, Small-Polar-MMV Screening Library” (2021)
In all, about 48,000 compounds went through this assay and about 13,000 (27%) showed an effect of 50% or more. The list shows a part of the results.

System: Wolbachia pipientis
Assay: Anti-Wolbachia Cell-Based Screen
Type: functional
Parameters: scale not given: in the data most compounds retested in dose-response had high values
Details: 5 µM

Compared with `COc1ccccc1OCC(=O)Nc1ncccc1OC(F)F`, `COc1ncccc1-c1cc(C(=O)NC2CC2)ccn1` is higher in “Percent Effect” value: -1.305% for the first, 1.183% for the second.

Going from `CCCNC(=O)CSc1nnc2[nH]c(=O)cc(CC)n12` to `Cc1cc(CNC(=O)c2cn(CCC3CCCCN3)nn2)on1` (stereo not given), the “Percent Effect” value rises from -17.32% to -16.72%.

Going from `Cc1nc(C(=O)N2CCC3(CC2)CC(=O)N(CC2CCCO2)C3)cs1` (stereo not given) to `Cc1occc1C(=O)N1CCC2(CCN(Cc3cccs3)C2)CC1.O=C(O)C(F)(F)F`, the “Percent Effect” value falls from 9.74% to -0.4808%.

First: Cn1ccc(C(=O)N(CC(F)F)c2cccc(Cl)c2)cc1=O
Second: O=C(O)c1csc(S(=O)(=O)N2CCCc3cccc(OC(F)F)c32)c1
The “Percent Effect” value of the first is higher: -3.04% for the first, -29.54% for the second.

First: O=C(O)C1(n2cccn2)CCN(c2nc(-c3ccccc3)no2)CC1
Second: O=C(O)C1(n2ccc(-c3ccco3)n2)CCN(Cc2cccs2)CC1
The “Percent Effect” value of the first is lower: -0.7442% for the first, 77.42% for the second.

First: Cc1n[nH]c(C)c1CCN(C)c1ccc(-c2nc(C3CC3)no2)cn1
Second: COc1ccc(OC)c2c(C)cc(N(C)CCO)nc12
The “Percent Effect” value of the first is higher: 5.085% for the first, -15.31% for the second.

First: COCCO[C@@H]1C[C@H]2CN(C(=O)c3cnccn3)CCN2C1
Second: Cc1cc(C2CCCN(C(=O)c3ccc(OCC4CC4)nc3)C2)n[nH]1 (stereo not given)
The “Percent Effect” value of the first is lower: -15.94% for the first, -13.31% for the second.

First: COC(=O)C(C)CN(Cc1ccccc1)C(=O)CN1CCCNC1=O (stereo not given)
Second: CN(C)C(=O)CN1CCN(C(=O)c2cnn(-c3ccccc3Cl)c2)CC1
The “Percent Effect” value of the first is lower: -9.826% for the first, 104.8% for the second.

First: Cc1ccc(N2CCC(C(=O)O)(n3ccc(C(C)C)n3)CC2)nn1
Second: Cc1cc(N2CCC(C(=O)O)(n3ccc(C(C)C)n3)CC2)nc(N)n1
The “Percent Effect” value of the first is higher: -12.67% for the first, -20.6% for the second.

Going from `O=C(O)C(F)(F)F.c1coc(COCc2ncn3c2CN(Cc2cccs2)CCC3)c1` to `Cc1csc(CN2CCC(C(=O)O)(n3ccc(-c4ccco4)n3)CC2)n1`, the “Percent Effect” value rises from 7.487% to 105%.

First: Cc1nc(CN2CCC(C(=O)O)(n3ccc(C(C)C)n3)CC2)co1
Second: Cc1nccn1C1(C(=O)O)CCN(Cc2ccc3occc3c2)CC1
The “Percent Effect” value of the first is higher: 99.57% for the first, -3.386% for the second.

Compared with `Cc1csc(CN2C[C@@H]3COC[C@]3(C(=O)NCc3ccco3)C2)n1`, `CS(=O)(=O)N1C[C@@H]2CC[C@H](C1)N(CCC(=O)NCc1ccco1)C2` is higher in “Percent Effect” value: -36.74% for the first, 6.139% for the second.

Compared with `O=C1CN(CCCNC(=O)Nc2cccc(Cl)c2F)CCN1`, `CCOc1c(Cl)cccc1NS(=O)(=O)c1cc(C)c(C(=O)O)s1` is lower in “Percent Effect” value: 1.597% for the first, -12.6% for the second.

Going from `Cc1cc(C)n(-c2ccc(N3CCCSCC3)nc2)n1` to `O=C(c1cn(-c2ccccc2Cl)nn1)N1CCCSCC1`, the “Percent Effect” value rises from 0.3589% to 0.4154%.

First: CC1CCc2n[nH]c(C(=O)NCCc3ccco3)c2C1 (stereo not given)
Second: COc1ccc(F)c(-c2cc(C(=O)NC3CC3)ccn2)c1
The “Percent Effect” value of the first is higher: 14.64% for the first, -1.956% for the second.

First: CCOc1ccccc1-c1noc(CN2CCCC(O)C2)n1 (stereo not given)
Second: CNc1ncc(C(=O)N2CCCC(Cc3ccccc3OC)C2)s1 (stereo not given)
The “Percent Effect” value of the first is higher: -2.765% for the first, -5.807% for the second.

First: CC(C)S(=O)(=O)C(C)C(=O)Nc1ccc2oc(C3CC3)nc2c1 (stereo not given)
Second: CCc1ccc2nc(C)cc(C(=O)NC3CCNC3=O)c2c1 (stereo not given)
The “Percent Effect” value of the first is lower: -8.387% for the first, 1.98% for the second.

Going from `O=C(c1cccnc1O)N1CCCN(c2cccnn2)CC1` to `CC(=O)N1CCCN(C(=O)c2cnn(-c3ccccc3Cl)c2)CC1`, the “Percent Effect” value rises from -5.126% to 140%.

First: Cc1noc(C)c1C(=O)N1C[C@@H]2CCCO[C@@H]2[C@H](N(C)C)C1
Second: CNc1ccc(CC2CCCN(C(=O)c3c(C)noc3C)C2)nn1 (stereo not given)
The “Percent Effect” value of the first is lower: 3.092% for the first, 118% for the second.

Going from `CNc1ccc(CC2CCCN(C(=O)c3scnc3C)C2)nn1` (stereo not given) to `CCc1cc(C(=O)N2CCCC(Cc3ccc(NC)nn3)C2)on1` (stereo not given), the “Percent Effect” value rises from 109.5% to 109.6%.

First: O=C(c1cc(CC2(NC3CCCCC3)COC2)no1)N1CCCCC1
Second: O=C(c1cc(CC2(NCC3CCCCC3)COC2)no1)N1CCCCC1
The “Percent Effect” value of the first is higher: 6.649% for the first, 0.2272% for the second.

First: CNc1ccc(CC2CCCN(C(=O)c3cnco3)C2)nn1 (stereo not given)
Second: CCOc1cc(C(=O)N2CCCC(c3cc(C(N)=O)[nH]n3)C2)ccn1 (stereo not given)
The “Percent Effect” value of the first is higher: 129.2% for the first, -0.59% for the second.

Going from `O=C(CN1CCCc2c(F)cc(Br)cc21)N1CCCC1` to `O=C(c1ccc2c(c1)[nH]c(=O)n2C1CCCC1)N1CCC1`, the “Percent Effect” value falls from -2.164% to -5.446%.

Going from `CCN1CCC(Cn2ccc3c(OC)c(OC)ccc3c2=O)C1` (stereo not given) to `Cc1cc(C(=O)N2CCN[C@H](C)C2)c2ccc(F)cc2n1`, the “Percent Effect” value rises from -8.791% to 95.19%.

First: COCC[C@]1(O)CCN(c2ncc(Cl)cc2F)C[C@H]1C
Second: COCCC(=O)N1CCC(c2noc3nc(C)cc(C(F)(F)F)c23)CC1
The “Percent Effect” value of the first is lower: -5.057% for the first, 3.825% for the second.

Compared with `CCc1nc(C)sc1CN1CC[C@@](O)(C2CC2)[C@H](C)C1`, `CCc1nc(C)sc1CN1CC[C@@](O)(C2CCOCC2)[C@H](C)C1` is higher in “Percent Effect” value: 90.8% for the first, 107.2% for the second.

Going from `Cc1nonc1CN1CC[C@@](O)(C2CCOCC2)[C@H](C)C1` to `Cc1nonc1CN1CC[C@@](O)(C2CCC2)[C@H](C)C1`, the “Percent Effect” value rises from -5.747% to 2.704%.

First: Cc1nnsc1CN1CC[C@@](O)(C2CCC2)[C@H](C)C1
Second: C[C@@H]1CN(Cc2nc(C(N)=O)no2)CC[C@@]1(O)C1CCOCC1
The “Percent Effect” value of the first is lower: -20.69% for the first, -5.887% for the second.

Going from `CCC1=N[C@@]2(CC[C@@H]3CN(S(=O)(=O)CC(C)C)C[C@@H]32)C(=O)N1CC` to `Cc1nc(CCCNC(=O)C2CC(=O)N(C3CCCC3)C2)sc1C` (stereo not given), the “Percent Effect” value falls from 2.129% to -46.61%.

Going from `Cc1nc(-c2ccc(S(=O)(=O)N3CCSC3)cc2)co1` to `O=C(c1cn(-c2ccccc2Cl)nn1)N1CCSCC1`, the “Percent Effect” value rises from -2.878% to 139.5%.

Going from `Cl.O=C(c1ccnc(C2CCNCC2)c1)N1CCCC1` to `Cl.O=C(c1ccnc(C2CCNCC2)c1)N1CCCOCC1`, the “Percent Effect” value rises from 87.63% to 107.9%.

First: O=C(c1ccc(C2CCCO2)s1)N1CCCOCC1 (stereo not given)
Second: O=C(c1ccnc(C2CCNCC2)c1)N1CCCC(CO)C1 (stereo not given)
The “Percent Effect” value of the first is lower: 7.048% for the first, 100.1% for the second.

Going from `Cl.Cl.Cn1cnc2c(N3CCOCC3)nc(C3CCNCC3)cc21` to `Cl.Cl.Cn1cnc2c(N3CCCC3)nc(C3CCNCC3)cc21`, the “Percent Effect” value falls from -9.589% to -10.47%.

Going from `Cl.O=C(NC1CCCC1)c1ccnc(C2CCNCC2)c1` to `Cc1ccc(N2C[C@@H]3CN(C(=O)NC4CCCC4)C[C@]3(C(=O)O)C2)nn1`, the “Percent Effect” value falls from 105.6% to -11.61%.

First: CC(C)(C)CC(=O)N1CSCC1C(=O)NCc1cccc(C#N)c1 (stereo not given)
Second: CCc1ccc(O)c(C(=O)N2CCN(CC(=O)N(C)C)CC2)c1
The “Percent Effect” value of the first is lower: -25.6% for the first, 4.973% for the second.

Compared with `Cc1cc(C(=O)N2CCC3(CC(=O)NC3=O)C2)c(-c2ccccc2)o1` (stereo not given), `Cc1cc(C(=O)N2CCNC(c3ccccc3)C2)c2ccc(F)cc2n1` (stereo not given) is higher in “Percent Effect” value: 0.657% for the first, 81.03% for the second.

Going from `CSCC[C@H](NC(C)=O)C(=O)N(C)Cc1ccc(-n2cccn2)cc1` to `CC(O)CN1CCN(C(=O)c2cnn(-c3ccc(Cl)cc3)c2)CC1` (stereo not given), the “Percent Effect” value rises from -22.5% to -6.081%.

Going from `Cc1cc(C(=O)N2C[C@H](c3ccccc3)[C@@H](N)C2)c2ccc(F)cc2n1` to `Cc1cc(C(=O)N2C[C@H]3CCC[C@@]3(CO)C2)c2ccc(F)cc2n1`, the “Percent Effect” value falls from 109.4% to -33.96%.

First: N[C@H]1CN(C(=O)CCc2cc(Cl)no2)C[C@@H]1c1ccccc1
Second: O=C(c1c[nH]nc1-c1cccc(F)c1)N1CCNC(c2ccccc2)C1 (stereo not given)
The “Percent Effect” value of the first is lower: 0.8182% for the first, 39.59% for the second.

Compared with `O=C(c1cc(-c2cn[nH]c2)nc2cc(F)ccc12)N1CCS(=O)(=O)CC1`, `Cc1cc(C(=O)N2CCCC3(CN(C)C(=O)O3)C2)c2ccc(F)cc2n1` (stereo not given) is higher in “Percent Effect” value: -15.17% for the first, -8.064% for the second.

Compared with `CCN1CCN(C(=O)c2cnn(-c3ccccc3Cl)c2)CC1`, `O=C(c1cnn(-c2ccccc2Cl)c1)N1CCN(CCO)CC1` is higher in “Percent Effect” value: 0.9462% for the first, 103.1% for the second.

First: CC(O)CN1CCN(C(=O)c2cn(-c3ccccc3Cl)nn2)CC1 (stereo not given)
Second: CN1CCN(C(=O)c2cnn(-c3ccccc3Cl)c2)CC1
The “Percent Effect” value of the first is lower: 5.18% for the first, 84.01% for the second.

Going from `CCOC1CCN(C(=O)c2cnn(-c3ccccc3Cl)c2)CC1` to `CC(=O)N1CCN(C(=O)c2cnn(-c3ccccc3Cl)c2)CC1`, the “Percent Effect” value rises from -5.801% to -0.729%.

First: O=C(c1cnn(-c2ccccc2F)c1)N1CCN(CCO)CC1
Second: CN(C)C(C(=O)N1CCC(CCO)CC1)c1ccccc1F (stereo not given)
The “Percent Effect” value of the first is higher: -7.046% for the first, -9.373% for the second.

First: CC(Nc1ncnc2sccc12)c1cnn(C)c1 (stereo not given)
Second: Cc1cc(NC(C)C(=O)NCC(F)(F)F)nc(-c2ccncc2)n1 (stereo not given)
The “Percent Effect” value of the first is lower: -17.23% for the first, 14.05% for the second.

Going from `O=C(NC[C@H]1OC[C@@H](NC2CCOCC2)[C@@H]1O)C1CCCC1` to `O=C(COC1CCCCC1)Nc1ccn(Cc2ccccn2)n1`, the “Percent Effect” value rises from -16.92% to -1.457%.

Going from `O=C(COCC(F)(F)F)NC1CCCc2cc(OC(F)F)ccc21` (stereo not given) to `Cc1cc(C(=O)NCC(F)(F)F)c2c(C3CCCN3)noc2n1` (stereo not given), the “Percent Effect” value rises from -1.083% to 103.2%.

Going from `CC(=O)c1c(N(C)C)ccnc1C(F)(F)F` to `Cc1ccccc1-n1ccnc1S(=O)(=O)Cc1nsc(N(C)C)n1`, the “Percent Effect” value rises from -9.795% to 22.74%.

Going from `CCc1nc(C(=O)N2CCCC2)nn1-c1ccccc1Cl` to `Cc1cc(C(=O)NCC(C)C)c2c(C3CCCN3)noc2n1` (stereo not given), the “Percent Effect” value rises from 13.32% to 114.1%.

Going from `Cc1cc(C(=O)NCC(F)(F)F)c2c(C3CCNCC3)noc2n1` to `Cc1ccc(NCc2ccc(C#N)cc2)cc1-n1cnnn1`, the “Percent Effect” value falls from 137.6% to 10.93%.
